Results as given in PubChem BioAssay (NCATS).
Records with an inconclusive call do not appear. Active and inactive are the calls of the source. The call rests on the fitted dose curve; in most records, active means well fitted curve in the direction sought with a large enough effect; inconclusive means small, poorly fitted or top-dose-only effect, or another doubt; inactive means no such curve, though single readings can be large; an effect the other way counts as inactive or inconclusive.

Key:
[1] = target: Cellular tumor antigen p53 (Homo sapiens) (UniProt P04637); test: Primary qHTS for small molecule compounds that upregulate eGFP-tagged delta133p53alpha (in N-terminal) cells. (AID 2060322); conditions: NCI-H358 eGFP-delta133p53alpha fluorescence, 24 h; activation: stronger effect = higher value;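 further: cells pre-induced with doxycycline then dosed without doxycycline; series mostly up to about 56 µM; 0% = DMSO vehicle and 100% = reference activator; nearly all actives have a fitted effect of over 75% in size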
Sequence of Cellular tumor antigen p53 (Homo sapiens) (P04637 whole entry, looked up): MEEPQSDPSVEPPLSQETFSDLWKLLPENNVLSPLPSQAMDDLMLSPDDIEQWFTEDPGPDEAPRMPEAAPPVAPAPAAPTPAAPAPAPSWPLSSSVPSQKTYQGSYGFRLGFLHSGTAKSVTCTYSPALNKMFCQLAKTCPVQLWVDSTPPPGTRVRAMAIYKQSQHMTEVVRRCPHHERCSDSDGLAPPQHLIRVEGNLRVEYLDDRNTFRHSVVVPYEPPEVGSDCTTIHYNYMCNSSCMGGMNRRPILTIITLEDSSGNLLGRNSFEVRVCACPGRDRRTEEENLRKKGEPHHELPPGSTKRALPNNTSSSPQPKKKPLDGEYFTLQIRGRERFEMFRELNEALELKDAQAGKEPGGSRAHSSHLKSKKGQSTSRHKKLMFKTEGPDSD
Procedure, shortened: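 NCI-H358 cells pre-induced 24 h with 10 ng/ml doxycycline for eGFP-delta133p53alpha, plated dox-free and exposed 24 h at 37C to titrated compounds. Fixed, Hoechst-stained; gated GFP peak intensity by laser scanning cytometry, normalized to DMSO (0%) and 57.5 uM 5-azacytidine (100%).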

[2] = target: Aldehyde dehydrogenase, mitochondrial (Homo sapiens) (UniProt P05091); test: qHTS for Inhibitors of the Aldehyde Dehydrogenase Family (ALDH2) Primary screen (AID 2061308);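 further: plate controls were vehicle for no effect and reference inhibitor for full effect; nearly all actives have a fitted effect of over 55% in size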
[3] = target: Retinaldehyde dehydrogenase 3 (Homo sapiens) (UniProt P47895); test: qHTS for Inhibitors of the Aldehyde Dehydrogenase Family (ALDH1A3) Primary screen (AID 2061315);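 further: plate controls were DMSO vehicle for no effect and reference inhibitor for full effect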

COc1cc(O)cc(OC2OC(CO)C(O)C(O)C2O)c1 (centres undefined)
inactive: activation [1] 21.4% | Potency [2] | Potency [3]

C[C@H]1CC[C@@]2(OC1)O[C@H]1CC3C4CC[C@H]5C[C@@H](O)[C@H](O)C[C@]5(C)C4=CC(=O)[C@]3(C)[C@H]1[C@@H]2C (some centres undefined)
inactive: activation [1] 14.3% | Potency [2] | Potency [3]

CC(C)C[C@@H](N)C(=O)N[C@H]1C(=O)N[C@@H](CC(N)=O)C(=O)N[C@H]2C(=O)N[C@H]3C(=O)N[C@H](C(=O)N[C@H](C(=O)O)c4cc(O)cc(O)c4-c4cc3ccc4O)[C@H](O)c3ccc(c(Cl)c3)Oc3cc2cc(c3O[C@@H]2O[C@H](CO)[C@@H](O)[C@H](O)[C@H]2O[C@H]2C[C@](C)(N)[C@H](O)[C@H](C)O2)Oc2ccc(cc2Cl)[C@H]1O
inactive: activation [1] 6.33% | Potency [2] | Potency [3]

O=C(OCC1=CC(Cl)C(O)C(OC(=O)c2ccccc2)C1O)c1ccccc1 (centres undefined)
inactive: activation [1] -22.9% | Potency [2] | Potency [3]

C/C=C(\C)C(=O)OC1CC2C(CC=C3CC(OC4CC(OC)C(OC5CC(OC)C(OC6CC(OC)C(OC7CC(OC)C(OC8CC(OC)C(OC9OC(CO)C(O)C(O)C9O)C(C)O8)C(C)O7)C(C)O6)C(C)O5)C(C)O4)CCC32C)C2(O)CCC(C(C)=O)C12C (centres undefined)
inactive: activation [1] -13% | activity change, negative = inhibition [2] 14.2% [at 11.2 µM] | activity change, negative = inhibition [3] 17.2% [at 11.2 µM]

O=C(OCC1OC(Oc2ccc(O)cc2COC(=O)C2(O)C(O)CCC(=O)C2OC(=O)C2C=CCC2)C(OC(=O)C2C=CCC2)C(O)C1O)C1C=CCC1 (centres undefined)
inactive: activation [1] -3.05% | Potency [2] | Potency [3]

CC(=O)O[C@H]1[C@H](OC(=O)C(C)C)[C@]2(C)OC3(CC[C@]2(C)[C@H]2CCC[C@]4(CO4)[C@]12C)COC(=O)C3 (some centres undefined)
inactive: activation [1] 1.53% | Potency [2] | Potency [3]

C[C@H]1[C@H](C)CC[C@]2(C(=O)O)CC[C@]3(C(=O)O)C(=CCC4[C@@]5(C)CC[C@H](O[C@@H]6O[C@@H](C)[C@H](O)[C@@H](O)[C@H]6O)C(C)(C)C5CC[C@]43C)[C@H]12 (some centres undefined)
inactive: activation [1] -4.58% | Potency [2] | Potency [3]

COc1c2c(c(C)c3c1C(=O)OC3)O[C@@]1(C)C[C@@H](O)[C@]34O[C@](OC)(CC[C@]3(C)[C@H]1C2)OC4(C)C
inactive: activation [1] -1.53% | Potency [2] | Potency [3]

COc1ccc(CNC(=O)c2cc(-c3cncc(C)c3)ncc2-c2nccs2)nc1OC
inactive: activation [1] 0.477% | Potency [2] | Potency [3]

O=C1CCC(=O)N(O)CCCCCNC(=O)CCC(=O)N(O)CCOCCNC(=O)CCC(=O)N(O)CCCCCN1
inactive: activation [1] -16.8% | Potency [2] | Potency [3]

COC(=O)c1cc(OC)cc(OC)c1C(=O)c1c(OC)cc2c(c1O)C1CCC(O)C(C)(O2)O1 (centres undefined)
inactive: activation [1] 25.2% | Potency [2] | Potency [3]

COC(=O)CC[C@@H](C)C1CCC2C3CCC4C[C@H](OC(C)=O)CCC4(C)C3C[C@H](O)C21C (some centres undefined)
inactive: activation [1] 3.67% | Potency [2] | Potency [3]

CC(C)C1=CC2=CCC3[C@](C)(CCC[C@@]3(C)C(=O)O)C2CC1=O (some centres undefined)
inactive: activation [1] 8.93% | Potency [2] | Potency [3]

CC(C)c1ccc2c(c1)[C@H](O)CC1[C@@](C)(C(=O)O)CCC[C@]21C (some centres undefined)
inactive: activation [1] -4.46% | Potency [2] | Potency [3]

N=c1nc2n(cc1F)C1OC(CO)C(O)C1O2 (centres undefined)
inactive: activation [1] 0.333% | Potency [2] | Potency [3]

CC(=O)O[C@@H]1[C@H](O[C@@H]2OC[C@](O)(CO)[C@H]2O)[C@@H](O[C@@H]2O[C@@H](C)[C@H](O)[C@@H](O)[C@H]2O)[C@H](OC(=O)[C@]23CCC(C)(C)C[C@H]2C2=CCC4[C@@]5(C)C[C@H](O)[C@H](O[C@@H]6O[C@H](C(=O)O)[C@@H](O)[C@H](O)[C@H]6O)[C@@](C)(C(=O)O)C5CC[C@@]4(C)[C@]2(C)CC3)O[C@@H]1C (some centres undefined)
inactive: activation [1] 18.3% | Potency [2] | Potency [3]

CC(C)[C@H]1CCC(CO)=C[C@@H]1/C=C(\CO)C(=O)O
inactive: activation [1] -15.3% | Potency [2] | Potency [3]

C=C1C[C@@]23CC[C@@H]4[C@](C)(C(=O)O)CCC[C@@]4(C)C2=CC[C@H]1C3
inactive: activation [1] 0.763% | Potency [2] | Potency [3]

CC(=O)[C@@H]1C[C@H](C(C)(C)O[C@@H]2O[C@H](CO)[C@@H](O)[C@H](O)[C@H]2O)CC[C@@]2(CO)OC(=O)C[C@@H]12
inactive: activation [1] -6.11% | Potency [2] | Potency [3]

COc1cc(C(=O)NC2CCN(C)CC2)ccc1Nc1ncc2c(n1)N(C1CCCC1)CC(F)(F)C(=O)N2C
inactive: activation [1] 29.5% | Potency [2] | Potency [3]

C[C@@H]1CC[C@]2(C(=O)O[C@@H]3O[C@H](CO[C@@H]4O[C@H](CO)[C@@H](O)[C@H](O)[C@H]4O)[C@@H](O)[C@H](O)[C@H]3O)CC[C@]3(C)C(=CCC4[C@@]5(C)CC[C@H](O)[C@](C)(C(=O)O)C5CC[C@]43C)[C@@H]2[C@]1(C)O (some centres undefined)
inactive: activation [1] -6.11% | Potency [2] | Potency [3]

CC(=O)OC[C@]12[C@H](OC(C)=O)[C@H](OC(=O)c3ccccc3)[C@@H]3[C@@H](OC(C)=O)[C@]1(OC3(C)C)[C@H](C)C[C@H](OC(=O)c1ccccc1)[C@@H]2OC(=O)c1ccccc1
inactive: activation [1] -31.3% | Potency [2] | Potency [3]
